# Only a selection was taken, and hits are over-represented in it overall.
# 12-LOX inh – blocks human arachidonate 12S-lipoxygenase; Potency, µM (titrated, usually from 108 µM), for the others: at the highest dose activity change, negative = inhibition, actives largely listed as inhibitors; hit rate 1.1% among 580,000; P18054; purified 12hLO, xylenol orange hydroperoxide absorbance; further: potency means the concentration at half of the fitted maximal effect
# Target sequence (P18054 whole entry, looked up): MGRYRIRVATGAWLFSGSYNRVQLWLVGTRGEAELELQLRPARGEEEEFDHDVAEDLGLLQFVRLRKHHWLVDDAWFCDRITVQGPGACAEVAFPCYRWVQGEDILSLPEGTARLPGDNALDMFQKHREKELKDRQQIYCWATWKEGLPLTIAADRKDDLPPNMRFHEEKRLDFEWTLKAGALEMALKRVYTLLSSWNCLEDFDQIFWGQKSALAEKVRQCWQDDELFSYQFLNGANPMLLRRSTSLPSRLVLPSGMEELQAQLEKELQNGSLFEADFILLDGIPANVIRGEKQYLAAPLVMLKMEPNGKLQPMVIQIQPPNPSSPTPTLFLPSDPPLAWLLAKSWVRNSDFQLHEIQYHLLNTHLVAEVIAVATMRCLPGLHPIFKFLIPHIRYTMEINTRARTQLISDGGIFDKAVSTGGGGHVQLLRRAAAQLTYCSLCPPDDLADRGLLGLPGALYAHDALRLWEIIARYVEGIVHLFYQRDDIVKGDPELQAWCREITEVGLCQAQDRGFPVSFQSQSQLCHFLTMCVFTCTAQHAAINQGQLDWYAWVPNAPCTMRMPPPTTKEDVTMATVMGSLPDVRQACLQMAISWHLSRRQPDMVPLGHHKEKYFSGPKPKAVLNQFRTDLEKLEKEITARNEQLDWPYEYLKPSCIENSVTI
#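 Purified human 12hLO at 150 nM in 25 mM Hepes, 0.01% Triton X-100, pH 7.0, preincubated 15 min at room temperature with compound. Reaction started with 40 uM arachidonic acid, 30 min at room temperature. Hydroperoxide measured by Fe-xylenol orange, 573/405 nm absorbance ratio.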
# TDP1 cell CPT – DT40-hTDP1 cell growth loss with CPT | Potency, µM (doses to about 46.2 µM), for the others: at the top dose activity change, negative = growth inhibition, usual class: inhibitors | hit rate 12% among 420,000 | AID 686979 | chicken DT40 Tdp1-/-;hTDP1 cells + 20 nM CPT, ATP luminescence, 48 h; further: potency means the concentration at half of the fitted maximal effect; nearly all actives have a fitted effect of over 55% in size
#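 Cell growth measured by CellTiter-Glo luminescence after a minimum 48 h, 37 C compound exposure with 20 nM CPT in Tdp1-knockout DT40 cells stably expressing hTDP1, seeded 400/well; qHTS titration format.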
# HT1080-NT tox – kills 2HG-producing HT-1080-NT fibrosarcoma cells | HT-1080-NT fibrosarcoma viability, CellTiter-Glo ATP luminescence, 48 h | Potency, µM (top dose mostly 46.1 µM), without a hit: top-dose activity, negative = less viability, most hits filed as cytotoxic | hit rate 1.6% among 360,000;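 further: NT is the 2HG producing partner of a matched IDH1 knockdown line; potency means the concentration at half of the fitted maximal effect; 0% = DMSO-treated cells and -100% = media-only wells without cells; nearly all actives have a fitted effect of over 55% in size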
#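 A 48-hour cytotoxicity screen used HT-1080-NT cells plated 2 hours before compound delivery. ATP-based CellTiter-Glo luminescence measured viability, normalized to DMSO and no-cell controls.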
# TDP1 cell noCPT – qHTS for Inhibitors of human tyrosyl-DNA phosphodiesterase 1 (TDP1): qHTS in cells in absence of CPT. DT40 Tdp1-/- hTDP1 cells, no CPT, ATP luminescence, 48 h. Potency, µM (doses to about 46.2 µM), for inactives: at the highest dose activity change, negative = growth inhibition, hits mostly inhibitors. hit rate 15% among 420,000. AID 686978, 2013; further: potency means the concentration at half of the fitted maximal effect; nearly all actives have a fitted effect of over 55% in size
#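 A cellular qHTS used chicken DT40 cells lacking endogenous Tdp1 but carrying stably transfected human TDP1. Compounds were applied without camptothecin, and cell growth kinetics were judged by ATP-dependent luminescence after ≥48 hr.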
# HT1080 IDH1KD tx – kills HT-1080 cells with IDH1 knockdown. Potency, µM (doses to about 46.1 µM), without a hit: top-dose activity, negative = toxicity, hits mostly cytotoxic. hit rate 2% among 360,000. HT-1080 IDH1 knockdown viability, ATP luminescence, 48 h;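 further: potency means the concentration at half of the fitted maximal effect; 0% = DMSO wells and -100% = cell-free medium wells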
#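 HT-1080-IDH1KD cells (IDH1 knocked down), 750/well in RPMI with 5% FBS, treated with compound 48 h at 37 degrees C. Viability by CellTiter-Glo luminescence, normalised to DMSO and no-cell wells; concentration-response curves classed.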
# IL1B secr inh – inflammasome signaling inhibition, IL-1 beta readout. THP-1 LPS/ATP IL-1B secretion, AlphaLISA, 16 h; stronger effect = lower value. activity change, % at 57.5 µM. hit rate 4.7% among 360,000. AID 743279; in the data active means activity change below about -50%; inconclusive means mostly about -30% to -49%
#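 Secreted IL-1B measured by AlphaLISA bead assay after 16 h compound exposure of THP-1 cells; compounds (final up to 57.5 uM) added 1 h before LPS (250 ng/mL) and ATP (1.25 mM) stimulation; lower signal means less secretion.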
# Starred values were filed as active, the others as inactive; i = inactive; ? = inconclusive; nt = not tested or not shown; [ ] = dose if it differs, or a comment. Unless noted, the call rests on the fitted dose curve; in most records, active means well fitted curve in the direction sought with a large enough effect; inconclusive means small, poorly fitted or top-dose-only effect, or another doubt; inactive means no such curve, though single readings can be large; an effect the other way counts as inactive or inconclusive. Unless noted, on the % scale 0 is the no-effect control and ±100 the full control effect.
SMILES,12-LOX inh,TDP1 cell CPT,HT1080-NT tox,TDP1 cell noCPT,HT1080 IDH1KD tx,IL1B secr inh
CCOc1ccc(C(C(=O)NCC2CCCO2)N(Cc2cccnc2)C(=O)c2snc(C(N)=O)c2N)cc1 (configuration not stated),-1%,7%,18%,-14%,20%,-3
Cc1ccccc1NC(=O)CSc1n[nH]c(-c2ccccn2)n1,-1%,18µM*,?,?,?,152
Cn1nc([N+](=O)[O-])c(C(C#N)c2nc3ccccc3n2C)c(Cl)c1=O (configuration not stated),3%,?,-27%,23µM*,-23%,-8
Cc1ccc(NC(=O)C(Sc2cccc[n+]2[O-])c2ccccc2)cc1 (configuration not stated),-22%,nt,nt,nt,nt,nt
Cc1cc(N/C(=C\C(=O)c2ccccc2)c2ccccc2)ccc1Br,-7%,nt,nt,nt,nt,nt
CC(C)CC1=NN(C(=O)c2cccnc2)C(O)(C(F)(F)F)C1 (configuration not stated),28%,4.1µM*,7%,2.9µM*,17%,14
COc1ccc(-c2cnc(C)o2)cc1S(=O)(=O)Nc1ccc(NC(C)=O)cc1,?,-3%,nt,-6%,nt,nt
CN(CCOc1ccccc1)C(=O)c1cnc2ccccc2n1,6%,nt,nt,nt,nt,nt
O=C(NCc1ccccc1)C1CCCN(c2ncnc3c2nc2n3CCCCC2)C1 (configuration not stated),1%,?,-18%,21µM*,-2%,-15
CCN(C(=O)Cn1cnc2onc(-c3ccc(F)cc3)c2c1=O)c1ccc(OC)cc1,?,18µM*,nt,12µM*,nt,nt
C[C@H](O)[C@@H]1C(=O)N2CCc3c([nH]c4c(-c5ccccc5)cccc34)[C@@H]2C[C@@H]1N(C)C(=O)c1ccco1,0%,nt,nt,nt,nt,nt
CCCNC(=O)C(NC(=O)CC(C)C)C1CCN(C(=O)c2ccc3c(c2)OCO3)CC1 (configuration not stated),49%,nt,nt,nt,nt,nt
NC(=O)c1ccc(Cn2c(C(=O)c3cc(Cl)c(N)c(Cl)c3)c3ccccc3[n+]2[O-])cc1,18µM*,?,16µM*,?,12µM*,29
COc1ccccc1Nc1nc(N(C)c2ccccc2)nc(N)c1[N+](=O)[O-],nt,2%,21%,?,21%,14
Cc1cccc(C(=O)Nc2c(NC3CCCC3)c3ccccc3oc2=O)c1,-3%,nt,nt,nt,nt,nt
O=C1COc2cc(S(=O)(=O)NCc3ccco3)c(Cl)cc2N1,2%,18µM*,nt,?,nt,nt
COc1ccc(-c2cn3c(n2)sc2cc(C(=O)Nc4c(C)cccc4C)ccc23)cc1,-9%,13µM*,nt,9.2µM*,nt,nt
Cc1cc2nn(-c3ccc(F)cc3)nc2cc1N,9%,21%,-22%,3%,-18%,31
Cc1ccc2nc(N(CCN(C)C)C(=O)c3cc(Cl)sc3Cl)sc2c1,-17%,-28%,27%,-17%,0%,-15
O=C(Nc1cccc(-c2ccc(N3CCOCC3)nn2)c1)c1ccc(Cl)cc1,2%,?,6%,-28%,1%,15
CC(C)(C)/C(O)=C(/C#N)c1nc2ccccc2[nH]1,-12%,?,-19%,?,-18%,-2
COC(=O)C1=C(C)N=C2SC=C(CC(=O)Nc3cc(C)cc(C)c3)N2C1c1ccccc1OC (configuration not stated),-1%,nt,nt,nt,nt,nt
CCCNC(=O)C1(C)CCN(Cc2ccc(C(=O)OCC)cc2)C1 (configuration not stated),-7%,?,5%,16µM*,2%,41
Cc1cc(C)cc(NC(=O)CSc2ccc(Cl)cc2)c1,8%,nt,nt,nt,nt,nt
Cc1ccc(S(=O)(=O)Nc2nc3ccccc3nc2Nc2cccc(F)c2)cc1,-27%,nt,nt,nt,nt,nt
SMILES,12-LOX inh,TDP1 cell CPT,HT1080-NT tox,TDP1 cell noCPT,HT1080 IDH1KD tx,IL1B secr inh
CC(C)(C)C(=O)c1c(N)[nH]c(C(=O)c2ccccc2)c1-c1ccccc1,6%,nt,nt,nt,nt,nt
Cc1cc(=O)[nH]c2ccc(O)cc12,nt,0.35µM*,nt,-1%,nt,nt
N#Cc1cccc(CN2CC[C@@H]3OCC(=O)N(Cc4ccccc4)[C@H]3CC2)c1,-5%[176 µM],nt,nt,nt,nt,nt
O=C(O)C1OC(Oc2c(-c3ccc(O)c(O)c3)oc3cc(O)cc(O)c3c2=O)C(O)C(O)C1O (configuration not stated),nt,?,0%,13µM*,6%,24
Cc1ccc(-n2ncc3c(NC4CCCCCC4)ncnc32)cc1C,-6%,nt,nt,nt,nt,nt
N#Cc1ccc(C(=O)N2CCCC(n3cc(-c4nc(-c5ccccc5)no4)nn3)C2)cc1 (configuration not stated),7%,nt,nt,nt,nt,nt
CC(=O)N1c2ccc(S(=O)(=O)NCCC(=O)Nc3ccc(C)cc3Br)cc2CC1C (configuration not stated),-7%,12µM*,nt,9.2µM*,nt,nt
O=C(Cn1c(-c2ccccc2)c[n+]2ccsc12)c1ccccc1,-7%,21µM*,-8%,?,-10%,46
O=C(Oc1c(Cl)cc(Cl)c2cccnc12)c1cccc([N+](=O)[O-])c1,nt,2.9µM*,?,3.3µM*,?,46
CCOC(=O)C1(Cc2ccccc2)CCN(Cc2cnn(C(C)C)c2)CC1,21%,15%,0%,-24%,0%,33
Cc1nnsc1NC(=O)OCc1ccc(Cl)cc1Cl,0%,-25%,-6%,?,-14%,51
COC(=O)c1ccccc1COc1cccn2c(N(C)CC3CC3)c(C)nc12,1%,?,?,18µM*,?,-13
O=C(Nc1ccc2nc(SCC(=O)N3CCc4ccccc43)sc2c1)c1ccc(F)cc1,-15%,10µM*,nt,8.2µM*,nt,nt
OCCOCCn1c(C2CCCN2c2nc(-c3ccc(F)cc3)cs2)nc2cc(C(F)(F)F)ccc21 (configuration not stated),-6%,16µM*,-11%,?,-28%,-12
Nc1nc(/C=C/c2ccc(F)cc2)nc(-c2ccccc2O)n1,9%,?,-13%,-29%,0%,20
COc1cc(NC(=O)N2CCOc3ccc(Cl)cc32)cc(OC)c1OC,6%,nt,nt,nt,nt,nt
Cc1ccc(CSCC(=O)N2CCN(c3ccc(F)cc3)CC2)cc1,?,26µM*,2%,23µM*,?,-17
CCN1CCCC1CNC(=O)c1cnn(-c2nccc(-c3cc4ccccc4o3)n2)c1C1CC1 (configuration not stated),21%,?,nt,4.1µM*,nt,nt
CCn1c(/C=C/N(C)c2ccccc2)[n+](CC)c2ccc(Cl)cc21,?,0.58µM*,7.1µM*,1.3µM*,-23%,-98*

# Compound activity: PubChem, National Center for Advancing Translational Sciences (NCATS)
